The inhibition is the change of the read-out against control, counted positive when it falls.

From ChEMBL document CHEMBL1961873, “Compounds: GSK PKIS; Assays: Nanosyn kinase panel” (2012) come the findings set out here.

Assay [1] addresses Platelet-derived growth factor receptor beta (Homo sapiens) (UniProt P09619). Particulars: at 1 µM.
Assay [2] deals with Tyrosine-protein kinase FRK (Homo sapiens) (UniProt P42685). Particulars: at 0.1 µM.
For assay [3] the target is unchanged. Particulars: at 1 µM.
Assay [4] addresses Protein-tyrosine kinase 2-beta (Homo sapiens) (UniProt Q14289). Particulars: at 0.1 µM.
Assay [5] has the same target. To be noted: at 1 µM.
Assay [6] concerns the target Proto-oncogene tyrosine-protein kinase receptor Ret (Homo sapiens) (UniProt P07949). Particulars: at 0.1 µM.
Assay [7] has the same target. Particulars: at 1 µM.
The subject of assay [8] is Proto-oncogene tyrosine-protein kinase receptor Ret (Homo sapiens), P07949 [V804L]. To be noted: at 0.1 µM.
The test system is the same in assay [9]. To be noted: at 1 µM.
Assay [10] relates to Proto-oncogene tyrosine-protein kinase receptor Ret (Homo sapiens), P07949 [Y791F]. Particulars: at 0.1 µM.
Chain of Proto-oncogene tyrosine-protein kinase receptor Ret (Homo sapiens), P07949 [Y791F] (P07949 whole entry Y791F): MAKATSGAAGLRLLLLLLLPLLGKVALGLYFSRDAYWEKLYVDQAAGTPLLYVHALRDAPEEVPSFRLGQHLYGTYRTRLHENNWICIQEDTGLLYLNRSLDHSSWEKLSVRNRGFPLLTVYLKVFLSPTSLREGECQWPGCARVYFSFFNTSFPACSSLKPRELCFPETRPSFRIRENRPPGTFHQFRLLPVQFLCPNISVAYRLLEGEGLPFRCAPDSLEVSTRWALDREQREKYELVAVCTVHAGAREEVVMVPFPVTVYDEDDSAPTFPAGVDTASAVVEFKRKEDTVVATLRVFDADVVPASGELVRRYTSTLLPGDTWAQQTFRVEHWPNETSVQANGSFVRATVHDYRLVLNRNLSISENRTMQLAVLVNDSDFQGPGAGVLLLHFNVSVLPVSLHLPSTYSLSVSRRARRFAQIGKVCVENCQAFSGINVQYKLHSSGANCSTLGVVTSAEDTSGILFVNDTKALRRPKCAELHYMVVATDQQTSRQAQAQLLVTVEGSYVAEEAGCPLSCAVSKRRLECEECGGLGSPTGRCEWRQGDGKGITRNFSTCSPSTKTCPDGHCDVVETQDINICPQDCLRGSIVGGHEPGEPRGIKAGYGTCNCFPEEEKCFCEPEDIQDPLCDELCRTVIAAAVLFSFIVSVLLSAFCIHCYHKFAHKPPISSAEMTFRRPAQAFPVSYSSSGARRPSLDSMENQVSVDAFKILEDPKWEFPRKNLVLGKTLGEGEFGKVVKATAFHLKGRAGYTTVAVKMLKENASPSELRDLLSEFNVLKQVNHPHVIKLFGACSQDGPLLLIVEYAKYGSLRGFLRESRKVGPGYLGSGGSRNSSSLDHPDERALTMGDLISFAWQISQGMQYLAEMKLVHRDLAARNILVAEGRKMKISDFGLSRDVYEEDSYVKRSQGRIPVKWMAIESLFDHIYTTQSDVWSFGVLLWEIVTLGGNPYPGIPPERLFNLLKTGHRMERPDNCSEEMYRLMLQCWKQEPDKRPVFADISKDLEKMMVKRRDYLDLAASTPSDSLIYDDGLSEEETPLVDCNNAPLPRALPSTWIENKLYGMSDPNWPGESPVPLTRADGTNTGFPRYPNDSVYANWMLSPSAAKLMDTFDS

Chain of Tyrosine-protein kinase FRK (Homo sapiens) (P42685 whole entry): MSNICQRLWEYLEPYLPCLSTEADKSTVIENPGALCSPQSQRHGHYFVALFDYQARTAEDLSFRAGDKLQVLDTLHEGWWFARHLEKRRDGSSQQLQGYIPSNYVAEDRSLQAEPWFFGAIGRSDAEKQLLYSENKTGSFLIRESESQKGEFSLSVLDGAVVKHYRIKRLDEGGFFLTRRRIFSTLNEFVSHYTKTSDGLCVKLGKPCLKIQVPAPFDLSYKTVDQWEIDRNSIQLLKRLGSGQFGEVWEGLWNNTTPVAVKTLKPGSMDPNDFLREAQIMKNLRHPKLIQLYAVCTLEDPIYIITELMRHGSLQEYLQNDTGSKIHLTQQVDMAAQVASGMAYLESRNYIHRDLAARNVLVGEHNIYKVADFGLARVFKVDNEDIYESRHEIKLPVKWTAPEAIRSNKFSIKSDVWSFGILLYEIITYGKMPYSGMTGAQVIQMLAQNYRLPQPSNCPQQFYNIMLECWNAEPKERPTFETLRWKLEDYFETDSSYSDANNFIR
Chain of Protein-tyrosine kinase 2-beta (Homo sapiens) (Q14289 whole entry, looked up): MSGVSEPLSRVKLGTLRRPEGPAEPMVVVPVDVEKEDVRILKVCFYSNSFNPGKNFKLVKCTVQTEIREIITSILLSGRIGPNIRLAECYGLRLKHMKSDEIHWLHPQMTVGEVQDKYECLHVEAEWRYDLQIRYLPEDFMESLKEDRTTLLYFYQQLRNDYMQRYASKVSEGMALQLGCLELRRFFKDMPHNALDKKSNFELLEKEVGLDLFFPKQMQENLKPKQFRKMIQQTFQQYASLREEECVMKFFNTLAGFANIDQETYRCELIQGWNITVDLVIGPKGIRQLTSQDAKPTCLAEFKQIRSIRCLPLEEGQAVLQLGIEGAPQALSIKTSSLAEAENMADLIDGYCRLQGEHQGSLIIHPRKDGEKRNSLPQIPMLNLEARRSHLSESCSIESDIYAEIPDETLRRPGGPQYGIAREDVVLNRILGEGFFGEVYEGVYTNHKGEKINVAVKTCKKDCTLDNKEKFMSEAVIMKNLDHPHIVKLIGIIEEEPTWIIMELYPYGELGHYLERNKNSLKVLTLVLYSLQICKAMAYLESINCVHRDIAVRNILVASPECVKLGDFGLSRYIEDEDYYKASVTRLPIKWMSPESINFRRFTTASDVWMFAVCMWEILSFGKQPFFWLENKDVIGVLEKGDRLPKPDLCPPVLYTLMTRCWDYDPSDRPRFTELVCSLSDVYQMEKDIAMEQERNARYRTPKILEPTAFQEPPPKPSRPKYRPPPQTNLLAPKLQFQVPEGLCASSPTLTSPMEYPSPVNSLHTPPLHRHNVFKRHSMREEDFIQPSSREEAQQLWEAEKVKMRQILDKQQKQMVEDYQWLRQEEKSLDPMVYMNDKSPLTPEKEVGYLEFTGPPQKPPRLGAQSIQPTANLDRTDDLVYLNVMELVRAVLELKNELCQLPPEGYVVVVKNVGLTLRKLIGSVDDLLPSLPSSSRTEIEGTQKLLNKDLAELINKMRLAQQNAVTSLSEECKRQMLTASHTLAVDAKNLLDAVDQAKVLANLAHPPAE
Chain of Platelet-derived growth factor receptor beta (Homo sapiens) (P09619 whole entry): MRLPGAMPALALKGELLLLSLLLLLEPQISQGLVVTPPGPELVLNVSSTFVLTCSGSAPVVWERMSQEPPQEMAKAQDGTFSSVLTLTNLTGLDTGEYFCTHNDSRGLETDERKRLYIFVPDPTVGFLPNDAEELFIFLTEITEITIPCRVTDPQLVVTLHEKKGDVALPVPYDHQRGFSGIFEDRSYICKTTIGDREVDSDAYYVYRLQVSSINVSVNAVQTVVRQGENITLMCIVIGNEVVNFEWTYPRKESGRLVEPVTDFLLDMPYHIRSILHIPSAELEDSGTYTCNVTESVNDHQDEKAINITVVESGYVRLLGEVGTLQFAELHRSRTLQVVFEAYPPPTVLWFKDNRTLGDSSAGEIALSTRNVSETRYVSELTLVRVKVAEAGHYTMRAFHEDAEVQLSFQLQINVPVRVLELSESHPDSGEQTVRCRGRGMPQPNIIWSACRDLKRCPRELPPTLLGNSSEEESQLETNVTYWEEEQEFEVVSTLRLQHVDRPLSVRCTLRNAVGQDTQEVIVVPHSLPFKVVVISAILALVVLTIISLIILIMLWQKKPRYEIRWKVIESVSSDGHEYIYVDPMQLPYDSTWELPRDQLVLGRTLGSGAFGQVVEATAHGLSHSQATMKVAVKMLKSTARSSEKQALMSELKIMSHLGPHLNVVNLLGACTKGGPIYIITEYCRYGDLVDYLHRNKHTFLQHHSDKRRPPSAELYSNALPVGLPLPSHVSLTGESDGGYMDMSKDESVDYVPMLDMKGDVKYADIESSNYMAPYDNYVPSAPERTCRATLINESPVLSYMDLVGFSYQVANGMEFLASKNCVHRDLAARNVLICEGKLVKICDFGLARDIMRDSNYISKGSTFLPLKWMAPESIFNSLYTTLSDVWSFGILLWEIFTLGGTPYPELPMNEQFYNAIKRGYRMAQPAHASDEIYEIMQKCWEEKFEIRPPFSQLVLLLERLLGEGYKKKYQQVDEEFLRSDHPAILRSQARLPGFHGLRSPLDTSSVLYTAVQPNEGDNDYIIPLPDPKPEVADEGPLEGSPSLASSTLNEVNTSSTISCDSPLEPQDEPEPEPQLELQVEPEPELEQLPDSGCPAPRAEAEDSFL
Chain of Proto-oncogene tyrosine-protein kinase receptor Ret (Homo sapiens), P07949 [V804L] (P07949 whole entry V804L): as the sequence (P07949 whole entry Y791F) above, with F791Y, V804L counted along it
Chain of Proto-oncogene tyrosine-protein kinase receptor Ret (Homo sapiens) (P07949 whole entry): as the sequence (P07949 whole entry Y791F) above, with F791Y counted along it

As to `CCS(=O)(=O)c1ccc(OC)c(Nc2ncc(-c3cccc(-c4ccccc4F)c3)o2)c1`, the inhibition came out at 63.6% in assay [1]; 0.61% in assay [2]; 11.7% in assay [3]; 7.79% in assay [4]; 0.8% in [5]; 15.4% in [6]. The inhibition in assay [7] came out at 54.4%; in assay [8], 3.52%; in [9] it was 9.78%; in assay [10], 10.1%.
On to `O=C1Nc2ccc(I)cc2C1=Cc1cc(Br)c(O)c(Br)c1`, for which the inhibition came to 2.27% in assay [1]; 2.55% in assay [2]; 4.15% in [3]; 5.41% in assay [4]; 3.05% in assay [5]; 5.98% in [6]. Besides, the inhibition in [7] was found to be 7.84%; in assay [8], 1.81%; in [9], 12%; in assay [10], 6.36%.
Consider `O=C(Nc1n[nH]c2cc(-c3ccccc3)ccc12)C1CC1`, for which the inhibition was 13.3% in assay [1]; 2.92% in assay [2]; 2.17% in [3]; 11.3% in assay [4]; 7.93% in assay [5]; 4.67% in [6]. For the same molecule, the inhibition in assay [7] is 5.93%; in assay [8], 1.54%; in [9] it was 0.17%; in assay [10], 4.42%.
With `COC(=O)Nc1nc2ccc(Sc3ccc(NC(=O)Nc4cc(C(F)(F)F)ccc4F)cc3)cc2[nH]1`, the inhibition is 16.5% in assay [1]; 0.1% in [2]; 0.7% in assay [3]; 2.56% in assay [4]; 0.15% in assay [5]; 24.7% in [6]. Moreover, the inhibition worked out at 74.1% in assay [7], 9.72% in assay [8], 58% in assay [9] and 23% in [10].
For `C/C(Nc1ccc(S(N)(=O)=O)cc1)=C1/C(=O)Nc2ccccc21`, the inhibition was 43.1% in [1]; 1.09% in [2]; 0.76% in assay [3]; -1.67% in assay [4]; 17.8% in [5]; 6.38% in assay [6]. Moreover, the inhibition was determined as 35.9% in [7], 13% in [8], 53.9% in [9] and 5.97% in assay [10].
As to `NS(=O)(=O)c1ccc(N/N=C2\C(=O)Nc3ccc(C(=O)NCCCn4ccnc4)cc32)cc1`, the inhibition in assay [1] came to 68.9%; in [2], 2.01%; in [3], 2.76%; in [4], 14.3%; in assay [5], 20.9%; in [6] it was 12.5%. Besides, the inhibition was 51.9% in [7], 38.7% in assay [8], 76.2% in assay [9] and 14.2% in assay [10].
With `CN(C)c1ccc2c(c1)/C(=C/Nc1ccc(S(N)(=O)=O)cc1)C(=O)N2`, the inhibition stood at 71.3% in assay [1]; 1.57% in [2]; 2.09% in assay [3]; 8.05% in assay [4]; 31.7% in assay [5]; 20.2% in assay [6]. The inhibition was 51.5% in assay [7], 12.5% in assay [8], 51.1% in assay [9] and 11.2% in [10].
On to `CCc1ccc(Oc2nccc(-c3c(-c4ccc(F)cc4)ncn3C3CCNCC3)n2)cc1`, for which the inhibition is 13.8% in assay [1]; 0.83% in [2]; -0.45% in assay [3]; -1.83% in assay [4]; 2.07% in [5]; 3.04% in assay [6]. Moreover, the inhibition worked out at 7.38% in assay [7], 3.58% in assay [8], 4.57% in assay [9] and 4% in assay [10].
With `COc1cccc(-n2cnc3c(N/N=C/c4ccncc4)ncnc32)c1`, the inhibition in [1] is 49.9%; in assay [2], -0.1%; in assay [3] it was 0.9%; in assay [4] it was -4.12%; in assay [5], 10.5%; in [6], 3.89%. Also, the inhibition in assay [7] was 13.9%; in assay [8], -0.06%; in assay [9], 12.5%; in [10], 2.51%.
With `COc1ccc(-c2ccc3c(NC(=O)C4CC4)n[nH]c3n2)cc1`, the inhibition in assay [1] is 5.91%; in [2], 0.53%; in assay [3], -0.31%; in assay [4], 0.18%; in assay [5] it was 6.52%; in assay [6] it was 0.65%. Moreover, the inhibition in assay [7] turned out to be 1.93%; in [8], 6.95%; in assay [9], 9.13%; in [10], 0.39%.
Take `CNC(=O)c1cncc(/C=C/c2c(C)cccc2C)c1`: the inhibition in [1] was 26.2%; in [2], 1.71%; in assay [3], 17.3%; in assay [4] it was -2.5%; in assay [5] it was -2.35%; in assay [6], 4.57%. Besides, the inhibition in [7] is 7.32%; in assay [8] it was -0.1%; in assay [9], 6.46%; in assay [10], 1.16%.
For `O=C(NCC1CC1)c1ccc(-c2cccc(C(=O)NC3CC3)c2)cc1`, the inhibition was 8.57% in [1]; 1.88% in [2]; 0.07% in assay [3]; 1.01% in assay [4]; 8.49% in assay [5]; 3.9% in assay [6]. In addition, the inhibition was 7.06% in assay [7], 1.77% in [8], 7.1% in [9] and 8.82% in assay [10].
As to `NCc1ccc(-n2c(-c3nonc3N)nc3cnccc32)cc1`, the inhibition in [1] came out at 37.3%; in [2], 1.83%; in [3] it was 1.83%; in assay [4] it was 11.2%; in assay [5], 9.24%; in assay [6], 5.69%. For the same molecule, the inhibition in assay [7] was determined as 7.7%; in assay [8], 7.22%; in assay [9] it was 9.65%; in assay [10] it was 7.37%.
Regarding `Cc1ccc(C(=O)NC2CCC2)cc1-c1ccc(C(=O)NCC2CC2)cc1`, the inhibition in assay [1] stood at 4.37%; in [2] it was 1.45%; in assay [3] it was 0.56%; in assay [4], 4.2%; in [5], 4.27%; in [6] it was 7.54%. For the same molecule, the inhibition in assay [7] was 8.34%; in assay [8], 4.17%; in assay [9] it was -0.01%; in assay [10], 2.44%.
`NS(=O)(=O)c1ccc(N/N=C2\C(=O)Nc3ccc(-c4cnco4)cc32)cc1`: the inhibition worked out at 50.4% in assay [1]; 1.59% in assay [2]; 1.95% in [3]; 9.59% in assay [4]; 19.7% in assay [5]; 7.98% in assay [6]. In addition, the inhibition in assay [7] is 29%; in assay [8], 15%; in assay [9], 54%; in assay [10], 8.71%.
Consider `O=C(Nc1ccc(Oc2ccc3[nH]c(NC(=O)c4ccccc4)nc3c2)cc1)Nc1cc(C(F)(F)F)ccc1F`, for which the inhibition in assay [1] came to 31.1%; in [2], 1.86%; in assay [3], 2.1%; in assay [4] it was 5.27%; in assay [5] it was 14.2%; in [6], 62.6%. Moreover, the inhibition was 90.2% in assay [7], 25.4% in assay [8], 78.7% in [9] and 38.6% in assay [10].
In the case of `CCS(=O)(=O)c1ccc(OC)c(Nc2ncc(-c3ccccc3Cl)o2)c1`, the inhibition in assay [1] worked out at 28%; in [2] it was 0.68%; in assay [3], 4.99%; in assay [4] it was 6.54%; in [5] it was 45.2%; in assay [6], 4%. The inhibition in assay [7] worked out at 8.62%; in assay [8], 3.06%; in [9], 21.2%; in assay [10], 2.23%.
